Bioassay records: PubChem, National Center for Advancing Translational Sciences (NCATS)
Luciferase inh: Firefly luciferase inhibition profiling of diverse chemical library using quantitative high-throughput screening; Luciferin 4-monooxygenase (Photinus pyralis), P08659; hit rate 2.5% among 76,000; Potency, µM (top dose mostly 115 µM), usual class: inhibitors; AID 1347043, 2019; purified P. pyralis luciferase, luminescence, biochemical; further: nearly all actives have a fitted effect of over 65% in size
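Biochemical qHTS: compound (6-point titration) added to 10uM D-luciferin plus 10uM ATP in Tris acetate pH 7.5 buffer with Mg, Tween-20 and BSA, then purified enzyme at 10nM; light output imaged.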
HEK293 tox: Cytotoxic Profiling in HEK 293 Cell Line of Diverse Libraries Using Quantitative High-Throughput Screening; HEK 293 viability, ATP luminescence (CellTiter-Glo), 48-72 h; Potency, µM (titrated, usually from 115 µM), for the others: top-dose activity change, negative = cytotoxicity, hits mostly inhibitors; hit rate 6.6% among 94,000; AID 1345083, 2018; further: nearly all actives have a fitted effect of over 60% in size
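Pintool-delivered compounds were incubated with HEK 293 cells (250 cells/well) at 37 degree Celsius for 48 or 72 hr. ATP-dependent luminescence (CellTiter-Glo) then reported remaining viable cells.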
NIH3T3 tox: Cytotoxic Profiling in NIH 3T3 Cell Line of Diverse Libraries Using Quantitative High-Throughput Screening; hit rate 4.3% among 94,000; AID 1345082, 2018; NIH 3T3 viability, CellTiter-Glo ATP luminescence, 48-72 h; Potency, µM (highest dose often 96.7 µM), inactives show at the highest dose activity change, negative = cytotoxicity, most hits filed as inhibitors; further: nearly all actives have a fitted effect of over 55% in size
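Cytotoxicity was measured by CellTiter-Glo ATP luminescence after 48 or 72 h compound exposure at 37 °C. Mouse NIH 3T3 fibroblasts were seeded at 400 cells/well and dosed by 23 nL pin transfer.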
NPR1 antag: Natriuretic polypeptide receptor (hNpr1) antagonism - Primary qHTS. Atrial natriuretic peptide receptor 1 (Homo sapiens), P16066. HEK293 hNpr1 GloSensor cGMP, ANP-stimulated luminescence. Potency, µM (titrated, usually from 46.3 µM), inactives show at the highest dose activity change, negative = inhibition, usual class: inhibitors. hit rate 1.6% among 76,000. AID 1347048, 2019; calls by dose curve; further: nearly all actives have a fitted effect of over 60% in size
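HEK293 cells stably expressing human Npr1 and cGMP GloSensor pGS-40F, loaded 2 h with 2% GloSensor reagent, given compound 30 min at room temperature. Luminescence read before and 20 min after 0.1 nM hNppA.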
Numbers without * were called inactive; i = inactive; ? = inconclusive; / = not tested or not shown; [ ] = another dose, or the depositor's remark. Hits are enriched below; roughly 11% of the tested compounds scored in any of these assays. Unless noted, the call rests on the fitted dose curve; in most records, active means well fitted curve in the direction sought with a large enough effect; inconclusive means small, poorly fitted or top-dose-only effect, or another doubt; inactive means no such curve, though single readings can be large; an effect the other way counts as inactive or inconclusive. On the % scale 0 is the no-effect control and ±100 the full control effect; potency means the concentration at half of the fitted maximal effect.

SMILES | Luciferase inh | HEK293 tox | NIH3T3 tox | NPR1 antag
CNC(=O)c1cc(C2CC2)nc2onc(C3CCN(C(=O)c4ccccc4OC)CC3)c12 | / | -7% | -21% | /
Cc1ccsc1CN1CCCCCCNC(=O)CC1 | i | ? | -16% | -1%
Cc1csc(NC(=O)[C@@H]2C[C@@H](c3cccc(C(F)(F)F)c3)N(Cc3cnn(C)c3)C2)n1 | i | ? | ? | 2%
O=C(Nc1cc(F)c(F)c(F)c1)N1CCC(OC2CCN(Cc3ccccc3)CC2)CC1 | i | ? | 35µM* | -16%
O=C(Nc1nccs1)[C@@H]1C[C@@H](c2ccc(F)cc2)N(Cc2ccccc2)C1 | i | 40µM* | ? | ?
COc1ccc(CNc2ncnc3c2CN(C2CCC2)C(=O)CN3C)cc1 | i | -21% | -30% | 0%
CCOC(=O)C1CC1CN1CCC2(CC1)Cc1ccccc1CNC2=O (configuration not stated) | / | -16% | -9% | /
Cc1csc(CN(C)C(=O)CC(c2ccccc2)c2ccc3c(c2)OCO3)n1 (configuration not stated) | 32µM* | 45µM* | -23% | -31%
CCn1c2c(c(=O)n1Cc1ccccc1)CCN(C(=O)c1cccnc1)C2 | i | i | 50µM* | 5%[70.6 µM]
COc1ccccc1OCCCN1CCN(Cc2ccccc2)CC(O)C1 (configuration not stated) | i | ? | -24% | 0%
CC(=O)Nc1ccc(OCC(=O)NCc2ccccc2F)nc1 | i | 1% | -19% | -1%
COCCCn1c(=O)c(C(=O)NCc2cccc(Cl)c2)nc2cccnc21 | / | -25% | ? | /
O=C(Nc1ccccc1Cl)c1cnc(-c2ccccc2)nc1-c1ccncc1 | i | 1% | -5% | -29%
CN1C[C@@H](NC(=O)CC(C)(C)CC(=O)O)C[C@H]1c1nc(-c2ccccc2)no1 | ? | -5%[172 µM] | -13%[174 µM] | 8%[70.6 µM]
COc1ccc(Cl)cc1-c1ccc2c(c1)C(=O)N1CC[C@H](N)C[C@H]1C(=O)N2 | i | 25µM* | 32µM* | -16%[70.6 µM]
CCc1nn(-c2ccc(F)cc2)c(Oc2ccccc2)c1CCC(=O)N1CCCC1 | i | 45µM* | ? | -27%
Cc1ccc(N2C(=S)N[C@H]3[C@@H](O)[C@H](O)C[C@@H](C(=O)NCc4cccs4)[C@H]32)cc1Cl | ? | 79µM* | ? | -2%
COc1ccc(C(=O)N2CCC3(CC2)CC(Cc2nc(-c4ccccc4)no2)CCO3)cc1 (configuration not stated) | ? | 13µM* | ? | 7.1µM*
O=C(NC1CCc2ccccc21)C1CCN(C(=O)c2ncn3c2COC(c2ccccc2)C3)CC1 (configuration not stated) | 40µM* | -7% | -1% | -10%
O=C(NCCCc1ccccc1)c1n[nH]c2c1CN(C(=O)c1ccc(F)cc1)CC2 | i | ? | 28µM* | 3%
COc1ccc(CNC2CN(C(=O)OC(C)(C)C)C2)cc1 | / | 5% | -11% | /
O=C(O)CCC(=O)NC[C@H]1Cn2c(-c3ccc(Cl)cc3)cnc2CO1 | i | i | -2%[138 µM] | 1%[70.6 µM]
COC(=O)[C@@H]1Cc2c([nH]c3ccccc23)[C@H]2C[C@@H](NC[C@H]3CCCO3)C[C@@H](c3ccccc3F)N21 | i | 79µM* | 79µM* | 5%
CN1CCC(N(Cc2ccccc2)[C@@H]2C[C@@H]3CO[C@H](c4ccccc4)C[C@@H]3C2)CC1 | / | ? | 14µM* | /
Cc1ccc(-n2c(C3CCN(C(=O)c4ccc(C(C)(C)C)cc4)CC3)n[nH]c2=O)cc1 | i | ? | ? | -19%
SMILES | Luciferase inh | HEK293 tox | NIH3T3 tox | NPR1 antag
CCOC(=O)C1CCCN(C(=O)c2cc(-c3ccc(F)cc3)c3nncn3n2)C1 (configuration not stated) | / | -26% | ? | /
Cc1cc(C)c(CNC(=O)c2cc(-c3ccccc3)cc3c2OCCN3C)c(=O)[nH]1 | i | ? | ? | -14%[70.6 µM]
Cc1ccccc1-c1nccc2c(=O)cc(N(C)C3CCOCC3)oc12 | i | -26%[172 µM] | 25µM* | -4%[70.6 µM]
O=C(Nc1ccc(Cl)cc1)NC1CCCN(c2ccc3nnc(C4CC4)n3n2)C1 (configuration not stated) | / | ? | -13% | /
Cc1ccc(-c2noc([C@@H]3Cc4nc[nH]c4CN3C(=O)Nc3ccc(Cl)cc3)n2)cc1 | 40µM* | ? | ? | ?
Cc1ccc(CN2CCCCCCNC(=O)[C@@H]3CCC[C@@H]32)o1 | i | ? | -22% | -3%
CC1=C[C@@H](CNC(=O)COc2ccccc2)[C@H](C(C)C)C[C@H]1Cc1nc2ccncc2[nH]1 | i | ? | ? | ?
COC(=O)CNC(=O)c1nc(-c2cc(Cl)cc(Cl)c2)c2ccccn12 | i | 35µM* | -15% | -25%
O=C(NCc1ccccc1F)c1noc(-c2ccc3c(c2)OCO3)n1 | 32µM* | -22% | ? | -5%
CC(=O)NC1(C)CCN(Cc2cccc(Nc3cccc(Cl)c3)c2)C1 (configuration not stated) | ? | 71µM* | 45µM* | ?
CN(CC(=O)N1CCC(C)(c2noc(C3CC3)n2)CC1)S(=O)(=O)c1ccc2c(c1)oc(=O)n2C | i | -14% | -21% | 18%
COC(=O)c1ccccc1NC(=O)Cn1cccc1-c1nc(-c2ccc(OC)c(F)c2)no1 | i | 11% | 4% | 1%
COc1ccc(CNC(=O)C2CCN(c3nccc(Nc4ccc(OC)cc4)n3)CC2)cc1 | / | 45µM* | 40µM* | /
Cc1ccc(-c2cc(N3CCCN(C(=O)COc4ccc(F)cc4)CC3)n[nH]2)cc1C | i | ? | ? | -18%
c1cncc(Nc2cc3c(cn2)CN(Cc2c[nH]c4ccccc24)CCN3)c1 | ? | 112µM* | ? | -23%[70.6 µM]
Cc1ccc(-c2cccc(CN3CCCC3C(=O)NCC(C)C)c2)cc1Cl (configuration not stated) | / | 40µM* | 35µM* | /
C=CCO[C@@H]1C[C@H]2C(=O)Nc3ccc(-c4ccc(F)cc4F)cc3C(=O)N2C1 | i | ? | 50µM* | -6%[70.6 µM]
COc1cccc(C(=O)NC2CCCN(c3cc(-c4ccc(F)cc4)[nH]n3)C2)c1 (configuration not stated) | ? | ? | 45µM* | -17%
COc1ccccc1CN1CC(c2noc(-c3sccc3C)n2)CC1=O (configuration not stated) | i | 40µM* | ? | 8%
CCOc1ccccc1C(=O)N1CCC(Oc2nccnc2N(C)C)C1 (configuration not stated) | 32µM* | ? | -5% | 0%
COCCN1CC2(CCOC2)N(C2CCN(C(=O)CCC3CCCC3)CC2)C1=O (configuration not stated) | / | -13% | ? | /
Cc1ccc(-c2ccccc2CN2CCN(C(=O)c3ccc(Cl)nc3)CC2)cc1Cl | / | ? | 35µM* | /
